Assay outcomes (PubChem)
TDP1 inh = inhibitors of human tyrosyl-DNA phosphodiesterase TDP1. Q9NUW8. recombinant TDP1, AlphaScreen DNA substrate cleavage. Potency, µM (top dose mostly 130 µM), without a hit: top-dose activity change, negative = inhibition, most hits filed as inhibitors. 350,000 tested, 0.28% active. AID 485290; further: on the % scale 0 is the no-effect control and ±100 the full control effect; nearly all actives have a fitted effect of over 40% in size
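E. coli-derived human Tdp1, 1 nM final. Cpd preinc 15 min RT; substrate 15 nM final, 5 min RT; AS bead mix 10 ug/ml final, 10 min RT. Signal loss = tyrosine-FITC cleavage. No-enzyme wells = max signal.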
DT40 TDP1 CPT = growth inhibition of DT40 Tdp1-/-;hTDP1 cells with camptothecin (screen for TDP1 inhibitors) | chicken DT40 Tdp1-/-;hTDP1 cells + 20 nM CPT, ATP luminescence, 48 h | Potency, µM (doses to about 46.2 µM), for the others: at the highest dose activity change, negative = growth inhibition, most hits filed as inhibitors | 420,000 tested, 12% active | AID 686979; further: on the % scale 0 is the no-effect control and ±100 the full control effect; nearly all actives have a fitted effect of over 55% in size
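Chicken DT40 Tdp1-/- cells complemented with human TDP1, 400 cells/well, exposed to compounds plus 20 nM camptothecin for at least 48 h at 37 C; viability read as ATP content by CellTiter-Glo luminescence.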
ClpP mod = qHTS Assay for Activators of ClpP | ATP-dependent Clp protease proteolytic subunit (Bacillus subtilis (strain 168)), P80244 | purified B. subtilis ClpP, FRET peptide cleavage, 20 min | Potency, µM (doses to about 57.5 µM), without a hit: at the top dose activity change, negative = active | 340,000 tested, 1.9% active; active means well fitted falling curve with a large enough effect; inconclusive means small, poorly fitted or top-dose-only effect; inactive means no such curve, though single readings can be large or run the other way; further: the source files actives as falling curves though it sought activators and does not explain the sign; nearly all actives have a fitted effect of over 65% in size
Target sequence (P80244 whole entry, looked up): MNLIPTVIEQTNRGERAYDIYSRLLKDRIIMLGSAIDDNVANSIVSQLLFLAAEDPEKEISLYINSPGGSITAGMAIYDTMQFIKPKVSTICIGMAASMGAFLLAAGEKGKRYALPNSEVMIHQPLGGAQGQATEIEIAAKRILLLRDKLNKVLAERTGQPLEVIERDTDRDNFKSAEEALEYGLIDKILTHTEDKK
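ClpP 10 microg/mL final, pH 8 Tris/KCl buffer with BSA, glycerol, Tween-20; compound pinned in; FRET-FV substrate; RT 20 min; Ex320/Em430; ΔFRET vs ADEP 5.8 microM, DMSO, no enzyme.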
DT40 TDP1 no CPT = qHTS for Inhibitors of human tyrosyl-DNA phosphodiesterase 1 (TDP1): qHTS in cells in absence of CPT. DT40 Tdp1-/- hTDP1 cells, no CPT, ATP luminescence, 48 h. AID 686978, 2013. 420,000 tested, 15% active. Potency, µM (doses to about 46.2 µM), without a hit: at the top dose activity change, negative = growth inhibition, most hits filed as inhibitors; further: on the % scale 0 is the no-effect control and ±100 the full control effect; nearly all actives have a fitted effect of over 55% in size
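A cellular qHTS used chicken DT40 cells lacking endogenous Tdp1 but carrying stably transfected human TDP1. Compounds were applied without camptothecin, and cell growth kinetics were judged by ATP-dependent luminescence after ≥48 hr.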
Starred values were filed as active, the others as inactive; ? = inconclusive; . = no result given; ! = repeats disagree. The list is not random: actives were taken first. Their share in the collection is about 17%. Unless noted, the call rests on the fitted dose curve; in most records, active means well fitted curve in the direction sought with a large enough effect; inconclusive means small, poorly fitted or top-dose-only effect, or another doubt; inactive means no such curve, though single readings can be large; an effect the other way counts as inactive or inconclusive. Potency means the concentration at half of the fitted maximal effect.

SMILES | TDP1 inh | DT40 TDP1 CPT | ClpP mod | DT40 TDP1 no CPT
CC(=O)c1sc(NC(=O)CCS(=O)(=O)c2ccccc2)nc1C | 4% | 5.2µM* | -9% | 5.8µM*
C=CCn1c(COc2cccc3ccc(C)nc23)nnc1SCC(=O)O | -1% | -2% | 35µM* | -1%
COc1cc(OC)c(NC(=O)c2ccoc2C)cc1Cl | 7% | 15µM* | -1% | ?
CC(=O)O[C@]1(C(C)=O)CC[C@H]2[C@@H]3C=CC4=CC(=O)C=C[C@]4(C)[C@H]3CC[C@@]21C | . | ? | 0% | 15µM*
Cc1ccc(CNC(=O)C2CCCN2C(=O)Nc2ccc(F)cc2)cc1 (stereo unspecified) | 0% | -7% | 0% | 18%
O=S(=O)(c1ccccc1)N1N=C(c2ccc(Br)cc2)CC1c1ccco1 (stereo unspecified) | 2% | 16µM* | -3% | 16µM*
Cc1ccc(-n2ccnc(NCc3cccs3)c2=O)cc1C | 8% | ? | -9% | 13µM*
Cc1cccc(CN2CCc3nnc(C(C)NC(=O)C4CCOCC4)n3CC2)c1 (stereo unspecified) | . | 14% | . | 0%
COc1ccccc1C(=O)Nc1nc2ccccc2s1 | . | 16µM* | 4% | 10µM*
COc1ccc(NC(=O)c2cc(C)nc3c2c(C)nn3-c2ccc(C)cc2)cc1OC | 5% | ? | 9% | 15µM*
CCc1cccc(NC(=O)CCc2c(C)nn(-c3ccc(N4CCCCC4)nn3)c2C)c1 | 8% | -25% | -2% | ?
COc1ccc(S(=O)(=O)Cc2ccc(C(=O)NC3CCCCCC3)o2)cc1 | 2% | 15µM* | -2% | ?
Cc1cccc(C)c1NC(=O)c1nc(S(=O)(=O)Cc2ccccc2F)ncc1Cl | . | 1.3µM* | -1% | 5µM*
CCCCC1C2C(=O)N(c3ccc(C)cc3)C(=O)C2ON1c1ccccc1 (stereo unspecified) | -1% | 2% | 3% | -2%
CCCN(CC1CCCO1)C(=O)c1cc(COc2ccc(F)cc2F)on1 (stereo unspecified) | 3% | ? | 1% | ?
O=[N+]([O-])c1nn(-c2ccccc2)n(O)c1=NCc1ccc2c(c1)OCO2 | 7% | ? | -6% | ?
CCOC(=O)Cc1ccc(NC(=O)Nc2ccccc2OCc2cc(=O)n3ccccc3n2)cc1 | 3% | -4% | 5% | -16%
CCC(=O)Nc1sc2c(c1C(=O)Nc1ccccc1C)CCC(C)C2 (stereo unspecified) | 7% | ? | 2% | ?
CS(=O)(=O)Nc1ccc(C2=NN(C(=O)c3ccco3)C(c3ccccc3F)C2)cc1 (stereo unspecified) | 2% | ? | -25% | 18µM*
C#CCOCCOCCOCCNc1nc(N2CCN(C(=O)CCCCCCCCCCNC(=O)[C@H](CCCCN)n3cc(C[C@@H](C)CC)nn3)CC2)nc(N2CCN(C(=O)CCCCCCCCCCNC(=O)[C@H](CCCCN)n3cc(C[C@@H](C)CC)nn3)CC2)n1 | . | 8.2µM* | 2% | 9.2µM*
COc1ccc(C(C)(NC(C)=O)c2nc(-c3cncnc3)cs2)cc1 (stereo unspecified) | . | -18% | 1% | -24%
CCOc1ccc(NC(=O)CCS(=O)(=O)c2ccc(Br)s2)cc1 | -6% | 18µM* | -1% | 15µM*
COc1ccc(/C=N\NC(=O)c2ccc([N+](=O)[O-])cc2)cc1COc1c(F)c(F)cc(F)c1F | 4% | ? | -2% | ?
CC(C)CC(=O)NC(NC(=O)CC(C)C)c1cccc([N+](=O)[O-])c1 | 9% | 18% | . | -4%
COc1ccc(-c2nn(C)c(=O)[nH]2)cc1 | 6% | -7% | 0% | -7%
SMILES | TDP1 inh | DT40 TDP1 CPT | ClpP mod | DT40 TDP1 no CPT
O=C(CSc1cccc2cccnc12)N/N=C/c1cccc(O)c1 | 2% | ? | 4% | 16µM*
CC(=O)c1ccc(N2CCN(C(=O)c3cn(C)c(=O)c4c3c3ccccc3n4C)CC2)cc1 | 7% | ? | -17% | 23µM*
Cc1ccc(CCNC(=O)c2ccc(CSCc3ccc(C)cc3)o2)cc1 | -3% | ? | -1% | ?
O=C(/C=C/c1cccs1)c1cc(Cl)ccc1O | 2% | 16µM* | 0% | ?
N#Cc1c(Nc2ccccc2Cl)s[nH]c1=O | 9% | 15µM* | . | 5.2µM*
O=C(CSc1ccccn1)Nc1nonc1[N+](=O)[O-] | 2% | 3.7µM* | -1% | 4.1µM*
CCNC(=O)c1ccc2c(c1)sc1nc(-c3cccc(OC)c3)cn12 | 0% | 6.5µM* | 4% | 7.3µM*
CC(=O)Nc1c(S(=O)(=O)c2ccccc2)c2nc3ccccc3nc2n1Cc1ccccc1 | 2% | -3% | 16µM* | -13%
O=S1(=O)CCOC[C@H](c2ccccc2)N1Cc1ccc(Cl)cc1Cl | . | ? | -1% | ?
Cc1c(Cl)cccc1NC(=O)Cn1cccc1 | 4% | 1% | -3% | -6%
Cc1ccc(/C=N/Nc2cccc3cccnc23)c(O)c1 | 11% | -7% | -2% | ?
COc1cccc2c1C(=O)CC1C2CCC2CC(=O)CCC21C (stereo unspecified) | . | 16% | . | 7%
O=C(Nc1ccc(Cl)cc1)Nc1ccc(N2CCCC2)c(S(=O)(=O)Nc2ccccc2Cl)c1 | 5% | 5.2µM* | -10% | 5.2µM*
COc1ccccc1CNC(=O)c1ccc2c(c1)nnn2C1CCCC1 | 5% | 18µM* | -1% | 16µM*
c1ccc(-c2nnsc2-c2ccccc2)cc1 | . | -3% | 1% | 20%
COc1ccc(OCCN2CCC(C(=O)NC(C)c3cccc4ccccc34)CC2)cc1 (stereo unspecified) | . | ? | -2% | ?
COc1ccc(S(N)(=O)=O)cc1C(=O)OCC(=O)N1c2ccccc2NC(=O)C1(C)C | . | 12% | . | -16%
C[C@@H]1CN([C@H](C)CO)S(=O)(=O)c2ccc(C#Cc3ccccc3F)cc2O[C@@H]1CN(C)C(=O)Cc1ccccc1 | . | 15µM* | ? | 13µM*
O=S(=O)(c1ccccc1)N1N=C(c2ccccc2)CC1c1ccccc1F (stereo unspecified) | . | 16µM* | -1% | ?
Cc1cc(Cl)c(S(=O)(=O)N2CCCC2)cc1OCC(=O)NC1CCCCC1 | 4% | 15µM* | 1% | 18µM*
OCCOCCn1c(CCNc2nc(-c3ccc(F)cc3)cs2)nc2cc(C(F)(F)F)ccc21 | . | ? | 0% | ?
Cc1c(C(=O)Nc2nc(-c3ccccn3)cs2)oc2ccccc12 | -2% | 5.2µM* | -21% | 3.7µM*
CCOC(=O)c1c(C)oc2nc(C)nc(NCC3CCN(Cc4ccc(Cl)cc4)CC3)c12 | 7% | ? | 1% | ?
CCOC(=O)C1(CC2CCCCO2)CCN(Cc2c(C)cc(C)cc2-n2cccn2)CC1 (stereo unspecified) | 3% | ? | . | 29µM*
